Key:
Assay in all cases: DAPPL (digital affinity profiling via proximity ligation, sequencing); 10 mM Tris-HCl pH 7.5, 50 mM NaCl, 1 mM DTT, 4% glycerol, room temperature, 30 min; GST-TFs on glutathione beads, 16-mer random dsDNA library, 0.1% formaldehyde crosslink after washing; high values mean tight binding
Conditions in all cases: protein: recombinant; tags: N-terminal GST; dsDNA, one strand shown
FLI1 = biological target: T1, FLI1 (Homo sapiens, UniProt Q01543 1-452)
T1 sequence: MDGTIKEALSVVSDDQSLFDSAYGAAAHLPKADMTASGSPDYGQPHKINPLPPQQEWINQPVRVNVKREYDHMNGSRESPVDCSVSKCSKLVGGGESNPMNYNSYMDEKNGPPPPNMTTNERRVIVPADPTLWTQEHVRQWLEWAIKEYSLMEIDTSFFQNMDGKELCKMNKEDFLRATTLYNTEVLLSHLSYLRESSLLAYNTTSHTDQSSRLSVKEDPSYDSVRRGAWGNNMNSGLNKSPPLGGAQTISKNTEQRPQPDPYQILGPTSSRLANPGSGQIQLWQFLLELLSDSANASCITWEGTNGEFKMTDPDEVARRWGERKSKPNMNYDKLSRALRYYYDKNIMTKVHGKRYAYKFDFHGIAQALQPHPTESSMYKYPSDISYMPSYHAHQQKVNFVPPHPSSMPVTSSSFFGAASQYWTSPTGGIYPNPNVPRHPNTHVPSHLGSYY
Method in brief: (§1)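 Pools were built from human transcription factors expressed in yeast as GST fusions, captured on glutathione beads and DNA-barcoded, along with a tag-only sample. Incubation with 200 nmole of a 16-mer random double-stranded DNA library lasted 30 min at room temperature in Tris/NaCl/DTT/glycerol buffer, and was followed by washing, 0.1% formaldehyde crosslinking, proximity ligation, PCR amplification and Illumina NextSeq500 sequencing. Binding signal is the quotient of each hexamer's read frequency for a factor and its frequency for the tag-only sample.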

ELK1 = biological target: T2, ELK1 (Homo sapiens, UniProt P19419 1-428)
T2 sequence: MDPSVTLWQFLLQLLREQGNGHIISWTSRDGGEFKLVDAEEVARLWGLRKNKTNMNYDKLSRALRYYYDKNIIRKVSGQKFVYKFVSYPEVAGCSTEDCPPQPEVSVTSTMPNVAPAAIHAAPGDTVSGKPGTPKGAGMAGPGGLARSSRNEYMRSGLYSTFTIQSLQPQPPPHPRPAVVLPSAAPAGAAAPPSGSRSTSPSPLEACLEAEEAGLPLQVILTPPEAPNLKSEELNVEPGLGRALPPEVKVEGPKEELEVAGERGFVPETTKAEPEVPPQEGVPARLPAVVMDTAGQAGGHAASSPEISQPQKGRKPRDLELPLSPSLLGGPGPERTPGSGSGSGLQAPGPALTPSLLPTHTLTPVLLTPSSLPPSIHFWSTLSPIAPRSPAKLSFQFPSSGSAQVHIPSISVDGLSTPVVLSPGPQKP
Method in brief: as §1

ERG = biological target: T3, ERG (Homo sapiens, UniProt P11308 1-479)
T3 sequence: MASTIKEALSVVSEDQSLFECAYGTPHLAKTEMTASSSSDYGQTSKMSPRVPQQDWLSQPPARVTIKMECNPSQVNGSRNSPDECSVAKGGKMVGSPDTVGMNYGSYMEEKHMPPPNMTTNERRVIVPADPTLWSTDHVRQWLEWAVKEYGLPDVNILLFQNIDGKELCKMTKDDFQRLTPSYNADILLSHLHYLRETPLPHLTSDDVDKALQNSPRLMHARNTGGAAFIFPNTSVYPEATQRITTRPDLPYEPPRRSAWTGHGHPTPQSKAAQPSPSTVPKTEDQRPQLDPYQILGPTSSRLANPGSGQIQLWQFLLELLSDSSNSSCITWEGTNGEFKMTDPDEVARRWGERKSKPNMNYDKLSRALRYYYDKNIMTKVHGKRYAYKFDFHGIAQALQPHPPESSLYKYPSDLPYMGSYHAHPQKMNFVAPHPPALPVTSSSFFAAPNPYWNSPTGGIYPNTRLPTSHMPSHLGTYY
Method in brief: as §1

ELF1 = ELF1 (Homo sapiens, UniProt P32519 1-619)
Method in brief: as §1

EHF = biological target: T4, EHF (Homo sapiens, UniProt Q9NZC4 1-300)
T4 sequence: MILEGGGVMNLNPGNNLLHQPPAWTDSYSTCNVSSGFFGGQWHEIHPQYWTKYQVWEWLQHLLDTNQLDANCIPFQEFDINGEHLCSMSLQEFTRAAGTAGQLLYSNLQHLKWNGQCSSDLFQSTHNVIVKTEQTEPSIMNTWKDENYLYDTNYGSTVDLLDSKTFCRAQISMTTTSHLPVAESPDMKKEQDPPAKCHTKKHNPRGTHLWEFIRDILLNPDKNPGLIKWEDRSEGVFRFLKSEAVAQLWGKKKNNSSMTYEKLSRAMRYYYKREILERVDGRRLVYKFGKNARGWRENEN
Method in brief: as §1

SPI1 = SPI1 (Homo sapiens, UniProt P17947 1-270)
Method in brief: as §1

SPIB = SPIB (Homo sapiens, UniProt Q01892 1-262)
Method in brief: as §1

ELK3 = biological target: T5, ELK3 (Homo sapiens, UniProt P41970 1-407)
T5 sequence: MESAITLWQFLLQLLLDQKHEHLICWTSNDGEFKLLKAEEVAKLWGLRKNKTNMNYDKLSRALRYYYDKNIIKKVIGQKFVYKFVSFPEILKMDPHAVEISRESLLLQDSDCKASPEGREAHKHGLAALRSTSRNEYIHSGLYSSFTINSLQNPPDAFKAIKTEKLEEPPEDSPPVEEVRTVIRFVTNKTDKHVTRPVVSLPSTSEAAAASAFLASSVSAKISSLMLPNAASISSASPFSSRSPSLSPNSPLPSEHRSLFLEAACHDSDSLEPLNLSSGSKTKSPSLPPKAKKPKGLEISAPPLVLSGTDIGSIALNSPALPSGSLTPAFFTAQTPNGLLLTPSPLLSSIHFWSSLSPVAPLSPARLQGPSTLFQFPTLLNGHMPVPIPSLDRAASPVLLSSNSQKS
Method in brief: as §1

GABPA = biological target: T6, GABPA (Homo sapiens, UniProt Q06546 1-454)
T6 sequence: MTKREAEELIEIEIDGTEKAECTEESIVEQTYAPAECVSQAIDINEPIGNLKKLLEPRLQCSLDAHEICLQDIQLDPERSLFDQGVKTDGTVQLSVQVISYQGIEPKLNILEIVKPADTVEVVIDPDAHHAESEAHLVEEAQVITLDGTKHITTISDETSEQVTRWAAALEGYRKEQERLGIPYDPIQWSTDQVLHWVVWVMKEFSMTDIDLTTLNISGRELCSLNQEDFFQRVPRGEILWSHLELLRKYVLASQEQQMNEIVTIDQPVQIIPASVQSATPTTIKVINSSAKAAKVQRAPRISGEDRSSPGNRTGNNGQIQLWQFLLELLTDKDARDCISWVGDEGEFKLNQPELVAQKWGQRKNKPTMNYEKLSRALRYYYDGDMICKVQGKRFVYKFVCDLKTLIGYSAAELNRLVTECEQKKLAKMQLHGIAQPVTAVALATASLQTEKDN
Method in brief: as §1

ELF1, sequence (P32519 whole entry): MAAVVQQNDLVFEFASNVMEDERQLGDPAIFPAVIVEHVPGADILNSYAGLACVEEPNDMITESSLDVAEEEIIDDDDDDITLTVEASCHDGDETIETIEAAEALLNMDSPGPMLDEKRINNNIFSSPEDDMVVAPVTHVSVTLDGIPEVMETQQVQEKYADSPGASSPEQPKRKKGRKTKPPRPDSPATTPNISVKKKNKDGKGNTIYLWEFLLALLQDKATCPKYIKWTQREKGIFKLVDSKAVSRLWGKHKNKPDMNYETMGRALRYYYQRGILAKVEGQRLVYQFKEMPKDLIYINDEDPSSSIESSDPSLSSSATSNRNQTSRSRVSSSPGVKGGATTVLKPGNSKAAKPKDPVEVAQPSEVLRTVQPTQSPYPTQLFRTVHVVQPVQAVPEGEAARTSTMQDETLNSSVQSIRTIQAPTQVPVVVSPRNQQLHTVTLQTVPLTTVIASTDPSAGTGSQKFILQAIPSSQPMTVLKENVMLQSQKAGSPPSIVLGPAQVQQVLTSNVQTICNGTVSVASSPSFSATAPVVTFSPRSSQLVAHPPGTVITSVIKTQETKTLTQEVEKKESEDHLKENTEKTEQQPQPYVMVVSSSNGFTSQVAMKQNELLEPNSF
SPIB, sequence (Q01892 whole entry): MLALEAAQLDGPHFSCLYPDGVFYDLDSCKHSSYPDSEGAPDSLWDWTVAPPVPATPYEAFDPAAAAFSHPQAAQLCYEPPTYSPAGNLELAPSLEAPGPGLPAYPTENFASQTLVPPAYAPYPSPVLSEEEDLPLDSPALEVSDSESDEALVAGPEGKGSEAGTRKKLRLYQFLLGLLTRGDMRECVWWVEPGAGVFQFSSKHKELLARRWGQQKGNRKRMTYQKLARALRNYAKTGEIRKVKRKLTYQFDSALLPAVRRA

| Sequence | binding signal (FLI1) | binding signal (ELK1) | binding signal (ERG) | binding signal (ELF1) | binding signal (EHF) | binding signal (SPI1) | binding signal (SPIB) | binding signal (ELK3) | binding signal (GABPA) |
| --- | --- | --- | --- | --- | --- | --- | --- | --- | --- |
| CCGCGC | 1.12 fold enrichment (6-mer frequency, TF over GST control) | 1.16 fold enrichment (6-mer frequency, TF over GST control) | 1.2 fold enrichment (6-mer frequency, TF over GST control) | 1.18 fold enrichment (6-mer frequency, TF over GST control) | 1.05 fold enrichment (6-mer frequency, TF over GST control) | 1.14 fold enrichment (6-mer frequency, TF over GST control) | 1.24 fold enrichment (6-mer frequency, TF over GST control) | 1.24 fold enrichment (6-mer frequency, TF over GST control) |  |
| GTCCAT | 1.22 fold enrichment (6-mer frequency, TF over GST control) | 1.07 fold enrichment (6-mer frequency, TF over GST control) | 1.14 fold enrichment (6-mer frequency, TF over GST control) | 1.1 fold enrichment (6-mer frequency, TF over GST control) | 1.13 fold enrichment (6-mer frequency, TF over GST control) | 1.08 fold enrichment (6-mer frequency, TF over GST control) | 1.07 fold enrichment (6-mer frequency, TF over GST control) | 1.2 fold enrichment (6-mer frequency, TF over GST control) |  |
| TAATCG | 1.07 fold enrichment (6-mer frequency, TF over GST control) | 1.09 fold enrichment (6-mer frequency, TF over GST control) |  | 1.04 fold enrichment (6-mer frequency, TF over GST control) | 1.07 fold enrichment (6-mer frequency, TF over GST control) | 1.02 fold enrichment (6-mer frequency, TF over GST control) | 1.04 fold enrichment (6-mer frequency, TF over GST control) | 1.07 fold enrichment (6-mer frequency, TF over GST control) | 1.14 fold enrichment (6-mer frequency, TF over GST control) |
| TCATAA | 1.03 fold enrichment (6-mer frequency, TF over GST control) | 1.05 fold enrichment (6-mer frequency, TF over GST control) |  | 1.02 fold enrichment (6-mer frequency, TF over GST control) |  | 1.06 fold enrichment (6-mer frequency, TF over GST control) |  |  | 1.03 fold enrichment (6-mer frequency, TF over GST control) |
| CAAATC | 1.06 fold enrichment (6-mer frequency, TF over GST control) | 1.08 fold enrichment (6-mer frequency, TF over GST control) | 1.14 fold enrichment (6-mer frequency, TF over GST control) | 1.16 fold enrichment (6-mer frequency, TF over GST control) | 1.12 fold enrichment (6-mer frequency, TF over GST control) | 1.04 fold enrichment (6-mer frequency, TF over GST control) | 1.11 fold enrichment (6-mer frequency, TF over GST control) | 1.01 fold enrichment (6-mer frequency, TF over GST control) |  |
| CGATGA | 1.01 fold enrichment (6-mer frequency, TF over GST control) | 1.09 fold enrichment (6-mer frequency, TF over GST control) |  | 1.11 fold enrichment (6-mer frequency, TF over GST control) | 1.08 fold enrichment (6-mer frequency, TF over GST control) | 1.06 fold enrichment (6-mer frequency, TF over GST control) | 1.01 fold enrichment (6-mer frequency, TF over GST control) | 1.09 fold enrichment (6-mer frequency, TF over GST control) | 1.05 fold enrichment (6-mer frequency, TF over GST control) |
| AGCTAA | 1.08 fold enrichment (6-mer frequency, TF over GST control) | 1.05 fold enrichment (6-mer frequency, TF over GST control) | 1.06 fold enrichment (6-mer frequency, TF over GST control) | 1.02 fold enrichment (6-mer frequency, TF over GST control) | 1.08 fold enrichment (6-mer frequency, TF over GST control) | 1.08 fold enrichment (6-mer frequency, TF over GST control) | 1.01 fold enrichment (6-mer frequency, TF over GST control) | 1.01 fold enrichment (6-mer frequency, TF over GST control) |  |

From publication PMC7862700, “An all-to-all approach to the identification of sequence-specific readers for epigenetic DNA modifications on cytosine”
